Results reported in PubChem BioAssay AID504834 (National Center for Advancing Translational Sciences (NCATS), 2011).
About 22,000 (6.9%) of roughly 320,000 compounds were called active. Another 27% or so got no clear call; they are omitted. Shown is part of a subset that was picked to be rich in actives. A call without a number means that no potency is given here. Unmarked numbers belong to inactive results. Calls come from the whole dose curve; as a rule, active = well fitted inhibition curve with a large enough effect; inconclusive = small, poorly fitted or top-dose-only effect, or another doubt; inactive = no such curve, though single readings can be large or run the other way.

Assay: Primary qHTS for delayed death inhibitors of the malarial parasite plastid, 96 hour incubation
Settings: P. falciparum luciferase reporter growth; series mostly up to 28.7 µM
Method in brief: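 P. falciparum expressing integrated firefly luciferase, in erythrocytes at 2% hematocrit, 0.05% parasitemia, incubated with compounds 96 h at 37 C, 5% CO2. Growth inhibition read as loss of luminescence; two-generation exposure targets delayed-death apicoplast inhibitors.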
Potency is the fitted concentration of half-maximal effect.

SMILES	Potency	activity change, negative = inhibition
CN(C(=O)COC(=O)c1nc(Cl)ccc1Cl)C1CCS(=O)(=O)C1 (stereo not drawn)	inactive	–
O=C(NCc1cccnc1)C12CC3CC(CC(C3)C1)C2	inactive	–
CC1CN(C(=O)CCC(=O)NCCCN2CCC(Cc3ccccc3)CC2)c2cc(Cl)ccc2O1 (stereo not drawn)	inactive	–
CCn1cc(C(=O)N[C@@H](C)C(=O)NCCO)c(=O)c2cc3c(cc21)OCO3	inactive	–
O=C(Nc1cc(C(F)(F)F)ccc1Cl)C(=O)N1CCCCC1	inactive	–
Cc1c(NC(=O)CSCc2ccccc2)cccc1C(=O)O	10.4 µM (active)	–
NCCCCC(N)C(=O)O (stereo not drawn)	inactive	–
CC(C)C[C@H](NC(=O)C1CC(=O)N(c2ccc3c(c2)OCCO3)C1)C(=O)NC1CCCC1 (stereo partly drawn)	inactive	–
Cc1ccccc1C(=O)N1CCC(C(=O)Oc2ccc(C#N)cc2)CC1	inactive	–
CCn1c(=O)c2cc(C(=O)Nc3cccc(C(C)=O)c3)sc2c2ccccc21	inactive	–
CCn1cc(C(=O)NCC(=O)NC(C)(C)CO)c(=O)c2cc3c(cc21)OCO3	inactive	–
COc1ccc(C(=O)NCCCN2CCOCC2)cc1Br	inactive	–
COc1ccc(C(=O)NC2CC(C)(C)NC(C)(C)C2)cc1OC	inactive	–
CCOc1ccc2[nH]c(=O)c(CN(CCCO)S(=O)(=O)c3ccc(F)cc3)cc2c1	inactive	–
COCCCN1C(=O)c2ccc(C(=O)Nc3ccc(OC)cc3OC)cc2C1=O	–	25.7% [at 5.75 µM]
CCCCN(CCCC)CCNC(=O)CN1C(=O)COc2ccc(S(=O)(=O)N3CCOCC3)cc21	inactive	–
CCOc1ccccc1-c1nc(CN2CCC(C(=O)N3CCOCC3)CC2)c(C)o1	11.7 µM (active)	–
COc1ccccc1CNS(=O)(=O)c1cc(C(=O)NCc2ccccn2)c(Cl)cc1Cl	inactive	–
CC1CN(C(=S)Nc2cccc(F)c2)CC(C)O1 (stereo not drawn)	inactive	–
CNS(=O)(=O)c1cnccc1N1CCN(c2cccc(C)c2)CC1	10.4 µM (active)	–
COc1ccc(NC(=O)CN(C)C(=O)CC2CCCCC2)cc1	inactive	–
Cc1nnc(NC(=O)/C=C/c2ccco2)s1	inactive	–
CCn1ccnc1CNC(=O)CC1C(=O)NCCN1CCCc1ccccc1 (stereo not drawn)	inactive	–
COc1ccc(C(=O)Nc2c(Cl)cc(Cl)cc2C(=O)N2CCC(C)CC2)cc1	13.1 µM (active)	–
CN(Cc1ccccc1)S(=O)(=O)c1nnc(NC(=O)c2ccccc2F)s1	inactive	–
CC(C)CC(O)C1CCN(C(=O)CCc2nnc(-c3ccc4c(c3)OCO4)o2)CC1 (stereo not drawn)	inactive	–
C(=C\c1ccccc1)/CSc1nnc(-c2cccnc2)n1Cc1ccco1	10.4 µM (active)	–

SMILES	Potency	activity change, negative = inhibition
O=C(CN(Cc1ccc(Br)cc1)S(=O)(=O)c1ccccc1)NCc1ccncc1	inactive	–
CC(=O)c1ccc(S(=O)(=O)N2CCC3(CC2)OCCO3)cc1	inactive	–
COc1ccc(S(=O)(=O)N2CCC(C(=O)N3CCCC3)CC2)cc1C	inactive	–
CC(=O)NC(CC(=O)Nc1cccc(S(=O)(=O)N2CCCC2)c1)c1ccccc1 (stereo not drawn)	inactive	–
CCn1c(=S)sc2c(=O)n(CC(=O)Nc3ccc(OC)cc3)c(C)nc21	inactive	–
CCCOC(=O)CC1C(=O)NCCN1Cc1ccc(F)cc1 (stereo not drawn)	inactive	–
CCCNC(=O)C(=O)Nc1cc2c3c(c1)CCC(=O)N3CCC2	inactive	–
COc1ccc(S(=O)(=O)Nc2cc(C)on2)cc1NC(C)=O	inactive	–
CCCN1C2CCCC1CC(NC(=O)NC13CC4CC(CC(C4)C1)C3)C2 (stereo not drawn)	inactive	–
Cc1ccc(NC(=O)CN2CCc3ccccc3C2)cc1	inactive	–
CCCOc1ccc(CNC(=O)C2CCN(c3nn4c(=O)cc(C)nc4s3)CC2)cc1	11.7 µM (active)	–
Cc1ccc(S(=O)(=O)N(C)C)cc1NC(=O)C(C)OC(=O)c1ccc2ccccc2n1 (stereo not drawn)	inactive	–
Clc1nc(NC2CCCC2)nc(N2CCOCC2)n1	11.7 µM (active)	–
Cc1cc(C)nc(SCC(=O)c2ccc(Cl)cc2)n1	inactive	–
O=C(Nc1ccc(N2CCCCC2)cc1)c1cc(S(=O)(=O)N2CCOCC2)ccc1F	inactive	–
Cc1ccc2[nH]cc(CCNC(=O)C3CCCCC3)c2c1	inactive	–
CC(=O)c1ccc(NC(=O)C2CC(=O)Nc3nc4ccccc4n32)cc1 (stereo not drawn)	inactive	–
CC(C)(O)C#Cc1ccc(CN2CCC(CO)(CCc3ccccc3)CC2)cc1	inactive	–
O=c1c2ccccc2c(-c2ccccc2)nn1Cc1ccccc1	inactive	–
COc1ccc(-c2c(C#Cc3ccccc3)c3ccccc3n2C)cc1	6.57 µM (active)	–
CN(Cc1ccccc1)C(=O)C1CCCN(c2ncnc3c2nc2n3CCCCC2)C1 (stereo not drawn)	14.7 µM (active)	–
CC1CCC(NC(=O)C2c3ccccc3C(=O)N2Cc2ccc3c(c2)OCO3)CC1 (stereo not drawn)	inactive	–
CN(C)N(C)C(=O)C(O)(c1ccccc1)c1ccccc1	inactive	–
COc1cccc(N(CC(=O)NC2CCCC2)C(=O)Cn2nnc(-c3ccc(C)cc3)n2)c1	inactive	–
O=C(NNC(=O)c1cc(S(=O)(=O)N2CCCCC2)ccc1Cl)c1ccccc1O	inactive	–
N#CC(C#N)=CN=c1ccn(Cc2ccc(Cl)cc2Cl)cc1	1.17 µM (active)	–
